In the OligoGym collection one finds sensor-assay potency score (higher = more potent) data, which are given here for 16 sequences.
Note: reference of the scale not given here.

One experiment has as its target WDR59. Put plainly: pooled miR-30 sensor sort-seq; sequence = guide strand. The note with it: shRNA.
In turn, TTACTTTTCCATCGTCTTGATT had a sensor-assay potency score (higher = more potent) of -0.978.

TACTAGAATTTTATTAGCCAAG returned a sensor-assay potency score (higher = more potent) of -1.53.

The sequence TTGCAGATGGCACACTGCGTGC yielded a sensor-assay potency score (higher = more potent) of -1.5.

For the sequence TTGATCTGTCGATTGCCAGAGT, the sensor-assay potency score (higher = more potent) is -0.462.

The target of another experiment is WDR74. The experiment is described as above. To be noted: shRNA.
Sequence TGTCTCTGTGTCTTCTAGGGGC showed a sensor-assay potency score (higher = more potent) of -0.152.

The sequence ATATCTTCAAAGCATTCTCTTT gave a sensor-assay potency score (higher = more potent) of -1.27.

Sequence TATCTTCAAAGCATTCTCTTTC registered a sensor-assay potency score (higher = more potent) of -0.0108.

The sequence TGGATCATAAACACGGACCTGG had a sensor-assay potency score (higher = more potent) of 0.064.

Sequence TTCACCGTCCTGTCCGCGCAGC came in with a sensor-assay potency score (higher = more potent) of -1.09.

Sequence TTCAAGATCCCAGTCTCGGTGC displayed a sensor-assay potency score (higher = more potent) of -0.0333.

For TATCCTCAAGACTCTGTCCAAG, the sensor-assay potency score (higher = more potent) is -0.997.

Regarding TAGTGAGTACTCTCCATAGGTG, the sensor-assay potency score (higher = more potent) is -0.709.

TTTCGCTGAAGATTTACCCCTT: the sensor-assay potency score (higher = more potent) amounted to 0.223.

As to TGACAAGCTTCTGTGATCCTGG, the sensor-assay potency score (higher = more potent) is 0.195.

On to TTGAGACTTGAGATAAACCTTA, for which the sensor-assay potency score (higher = more potent) was found to be 0.692.

For TTCTTCTTTCTCCGTCTCGTTT, the sensor-assay potency score (higher = more potent) is -0.81.
